According to PubChem BioAssay (NCATS):
Records with an inconclusive call do not appear. Entries that show only a call come without a potency. The source made the active and inactive calls. The call rests on the fitted dose curve; in most records, active means well fitted cell-killing curve with a large enough effect; inconclusive means small, poorly fitted or top-dose-only effect, or effect the other way; inactive means no such curve, though single readings can be large or run the other way.

Assays:
[1] = Quantitative High-Throughput drug screen in 47 multiple myeloma cell lines against the NCATS MIPE library collection: RPMI8226_ATCC cell viability assay (AID 1919871); conditions: RPMI8226 myeloma viability, CellTiter-Glo ATP luminescence, 48 h; series mostly up to 45.8 µM; further: nearly all actives have a fitted effect of over 30% in size
Outline: (§1)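 Cells were exposed to library compounds for 48 hours, after which ATP was measured by CellTiter-Glo. Signal was taken as median relative luminescence units.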

[2] = Quantitative High-Throughput drug screen in 47 multiple myeloma cell lines against the NCATS MIPE library collection: OPM2_DSMZ cell viability assay (AID 1919872); conditions: OPM2 myeloma viability, CellTiter-Glo ATP luminescence, 48 h; series mostly up to 45.8 µM; further: nearly all actives have a fitted effect of over 30% in size
Outline: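 Steps: seed 500 cells per well; pin-transfer MIPE 4.0 library; incubate 48 h at 37C, 5% CO2, humidified; add CellTiter-Glo, 5 min room temperature; read luminescence.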

[3] = Quantitative High-Throughput drug screen in 47 multiple myeloma cell lines against the NCATS MIPE library collection: KMS28BM_JCRB cell viability assay (AID 1919874); conditions: CellTiter-Glo ATP, 48 h; series mostly up to 45.8 µM; further: nearly all actives have a fitted effect of over 35% in size
Outline: as §1

[4] = Quantitative High-Throughput drug screen in 47 multiple myeloma cell lines against the NCATS MIPE library collection: KMS11_JCRBsus cell viability assay (AID 1919873); conditions: KMS11 myeloma viability, CellTiter-Glo ATP luminescence, 48 h; series mostly up to 45.8 µM; further: nearly all actives have a fitted effect of over 50% in size
Outline: as §1
Potency means the concentration at half of the fitted maximal effect.

SMILES: CN(C)C(=O)c1ccc(S(=O)(=O)c2ccc(NC(=O)[C@@](C)(O)C(F)(F)F)c(Cl)c2)cc1
- Potency [1]: inactive
- Potency [2]: inactive
- Potency [3]: inactive

SMILES: Cc1cccc(-c2nn(C(=S)Nc3ccccc3)cc2-c2ccnc3ccccc23)n1
- Potency [2]: inactive
- Potency [3]: inactive

SMILES: CC[C@@H](C)[C@H](NC(=O)[C@H](CC1CCCCC1)NC(=O)c1ccno1)C(=O)N1CCC2(CCc3ccccc32)CC1
- Potency [2]: 11.8 µM (active)
- Potency [3]: inactive

SMILES: CC(C)(N)C(=O)N[C@H](COCc1ccccc1)C(=O)N1CCC2(CC1)CN(S(C)(=O)=O)c1ccccc12
- Potency [2]: inactive

SMILES: O=S(=O)(N=Cc1c(O)ccc2ccccc12)c1cccs1
- Potency [2]: inactive

SMILES: NC(=O)c1ccc(-c2nc(-c3ccc4c(c3)OCO4)c(-c3ccccn3)[nH]2)cc1
- Potency [4]: inactive
- Potency [3]: inactive

SMILES: COc1ccc(C2=N[C@H](c3ccc(Cl)cc3)[C@H](c3ccc(Cl)cc3)N2C(=O)N2CCNC(=O)C2)c(OC(C)C)c1
- Potency [1]: 20.9 µM (active)
- Potency [2]: inactive
- Potency [4]: 16.6 µM (active)

SMILES: Cc1cc2c(F)c(Oc3ncnn4cc(OC[C@@H](C)O)c(C)c34)ccc2[nH]1
- Potency [2]: 23.5 µM (active)

SMILES: CC(C)C[C@H](NC(=O)[C@@H](O)[C@H](N)Cc1ccccc1)C(=O)O
- Potency [1]: 20.9 µM (active)
- Potency [4]: 9.35 µM (active)

SMILES: Cc1cc([C@@H](C)Nc2ccccc2C(=O)O)c2nc(N3CCOCC3)cc(=O)n2c1
- Potency [2]: 42.9 µM (active)

SMILES: NCCc1ccc(O)c(O)c1
- Potency [2]: 13.2 µM (active)
- Potency [4]: 9.35 µM (active)
- Potency [3]: inactive

SMILES: N#Cc1ccc(C(c2ccc(C#N)cc2)n2cncn2)cc1
- Potency [2]: 9.35 µM (active)
- Potency [3]: 5.9 µM (active)

SMILES: Nc1nccc(-c2ccc3noc(-c4ccc(Cl)cc4)c3c2)n1
- Potency [2]: inactive
- Potency [4]: inactive
- Potency [3]: inactive

SMILES: Nc1cccc(S(=O)(=O)N2CCCN(S(=O)(=O)c3ccc4c(c3)OCCO4)CC2)c1
- Potency [2]: inactive
